HEK293 tox = cytotoxic in the GLP-1 receptor inverse agonist counter-screen; HEK293 cAMP-luciferase reporter cells, luminescence, 24 h; Potency, µM (doses to about 38.3 µM), actives largely listed as inhibitors; actives 0.13% (n = 410,000); AID 624418;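 further: loss of luciferase light is scored as toxicity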
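Cells in DMEM/10% Nu serum/1% pen-strep, 1536-well format. Pre-incubated 12 h, dosed with 23 nL compound, incubated a further 24 h. Luciferase detection, 12 min at room temp, luminescence.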
RORgamma inh = ROR gamma (mouse) transcription inhibition; P51450; Drosophila S2 Gal4-RORgamma UAS-luciferase reporter, 20 h; Potency, µM (series often up to 53.6 µM), hits mostly inhibitors; actives 5.4% (n = 310,000); further: nearly all actives have a fitted effect of over 60% in size
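Stably transfected Drosophila Schneider cells are the test system, with ROR gamma fused to Gal4 and luciferase under UAS control; luminescence is read after 20 hr of 700 uM copper sulfate induction at ambient temperature.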
GLP1R inv ag = inverse agonists of human GLP-1 receptor; HEK293 GLP-1R CRE-luciferase, luminescence, 24 h; GLP-1R form is constitutively active; Potency, µM (highest dose often 38.3 µM), actives largely listed as inhibitors; actives 1.6% (n = 410,000); AID 624417; further: nearly all actives have a fitted effect of over 55% in size
Target sequence (P43220 whole entry, looked up): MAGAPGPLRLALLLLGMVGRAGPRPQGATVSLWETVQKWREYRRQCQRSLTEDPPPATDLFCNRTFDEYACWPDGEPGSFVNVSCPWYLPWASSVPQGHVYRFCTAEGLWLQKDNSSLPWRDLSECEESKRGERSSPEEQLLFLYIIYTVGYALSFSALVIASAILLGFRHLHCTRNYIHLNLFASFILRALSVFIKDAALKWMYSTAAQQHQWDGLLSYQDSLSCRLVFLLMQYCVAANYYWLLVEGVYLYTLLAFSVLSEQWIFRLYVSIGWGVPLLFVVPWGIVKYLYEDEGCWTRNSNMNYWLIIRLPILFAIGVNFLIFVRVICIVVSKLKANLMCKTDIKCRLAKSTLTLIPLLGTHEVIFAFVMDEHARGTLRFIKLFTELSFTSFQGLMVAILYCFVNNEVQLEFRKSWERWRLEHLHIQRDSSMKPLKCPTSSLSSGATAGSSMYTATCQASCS
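Readout was luciferase luminescence, measured 12 min after detection reagent at room temperature. Beforehand, GLP-1R reporter HEK293 cells had sat 12 h, then received compounds for 24 hr at 37 deg C.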
VP16 counter = Gal4-VP16 reporter inhibition counter-screen; actives 3.5% (n = 310,000); Drosophila S2 Gal4-VP16 UAS-luciferase, luminescence, 20 h; Potency, µM (titrated, usually from 53.6 µM), usual class: inhibitors;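 further: Gal4-VP16 expression switched on by copper sulfate through the metallothionein promoter; nearly all actives have a fitted effect of over 50% in size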
GLP1R ag = agonists of human GLP-1 receptor; P43220; HEK293 GLP-1R CRE-luciferase, luminescence, 4-6 h; cells express a hypersensitive GLP-1R form; Potency, µM (top dose mostly 45.6 µM), hits mostly activators; actives 0.007% (n = 380,000); AID 624172
Hits are given with their value; i = inactive; ? = inconclusive; nt = not tested or not shown; [ ] = remark or other dose. Most compounds without a hit are left out; they make up all but 5.9% or so of the library. The call rests on the fitted dose curve; in most records, active means well fitted curve in the direction sought with a large enough effect; inconclusive means small, poorly fitted or top-dose-only effect, or another doubt; inactive means no such curve, though single readings can be large; an effect the other way counts as inactive or inconclusive.

SMILES	HEK293 tox	RORgamma inh	GLP1R inv ag	VP16 counter	GLP1R ag
C/C(=N\Nc1nc2c(s1)CCCC2)c1ccccc1	?	12.6µM	?	?	i
C/C(=N\NC(=O)Nc1ccccc1)c1ccc2ccccc2c1	i	i	i	?	i
Cc1cc2nc(C)n(CCCNC(=O)Nc3ccc(F)cc3)c2cc1C	i	i	10µM	i	i
CN(C)S(=O)(=O)c1cccc(N=C2NN=C(c3ccccc3)CS2)c1	?	?	11µM	16µM	i
Cc1oc(-c2cccc3ccccc23)nc1CN1CCC[C@H]1CO	i	7.08µM	?	?	i
O=C(O)c1cccc(NC(=O)c2cccc(S(=O)(=O)Nc3cccc(C(=O)O)c3)c2)c1	i	nt	i	nt	nt
CC1CCN(C(=O)Cn2cc(SCc3cccc(F)c3)c3ccccc32)CC1	i	nt	?	nt	nt
CN(C(=O)c1cc2n(n1)C(C(F)(F)F)CC(c1ccco1)N2)c1ccc(OC(F)(F)F)cc1 (stereo not drawn)	i	?	?	17.8µM	i
Cc1cc(C)cc(OCC(=O)N/N=C/c2ccccn2)c1	i	i	i	i	i
NC(=S)N/N=C/c1ccc(Br)o1	?	3.5µM	?	?	i
CC1(C)CC2(CCO1)C(Nc1ccccc1)=NC(=S)N2c1ccccc1 (stereo not drawn)	i	i	i	i	i
O=C(Oc1cccc2cccnc12)c1ccco1	?	1.6µM	10µM	4µM	i
COc1ccc([N+](=O)[O-])c(S(=O)(=O)c2ccccc2)n1	?	2.5µM	?	5µM	i
Cc1[nH]n(-c2ccccc2)c(=O)c1C=NCc1ccco1	nt	i	nt	i	nt
COc1ccc(-c2nc(-c3ccccc3)c(NC(C)C)o2)cc1	nt	i	nt	i	nt
COC(=O)C/C=C1\c2ccc3c(c2[C@@H](OC)[C@@H]1C)OCO3	nt	i	nt	i	nt
CCCCN(C)c1ncnc2c1cnn2-c1cccc(Cl)c1	i	nt	i	nt	nt
COC(=O)c1c(NC(=S)NN2CCN(C)CC2)sc2c1CCC(C)C2 (stereo not drawn)	?	2µM	10µM	5.01µM	i
Cc1ccc(N2CCN(S(=O)(=O)c3nnc(NC(=O)c4cccc(F)c4)s3)CC2)cc1	i	nt	?	nt	nt
COc1ccc(/C=N/Nc2nc(-c3cccnc3)nc3ccccc23)cc1OC	?	i	i	i	i
Cc1nc2cc(Nc3nnc(-c4ccccc4)c4ccccc34)ccc2n1C	i	7.1µM	i	6.3µM	i
N#C/C(=N\Nc1ccc(S(=O)(=O)N2CCc3ccccc32)cc1)C(N)=S	?	11µM	?	?	i
CC(=O)Nc1ccc(Nc2cc(C)nc3c(-c4ccc(Cl)cc4)c(C)nn23)cc1	i	11µM	?	7.1µM	i
CC(C)c1ccc(Nc2nc3ccc(C(=O)c4ccccc4)cc3n3cnnc23)cc1	i	nt	i	nt	nt
C#C[C@]1(OC(C)=O)CC[C@H]2[C@@H]3CCC4=C/C(=N/O)CC[C@@H]4[C@H]3CC[C@@]21CC	nt	?	nt	?	i
SMILES	HEK293 tox	RORgamma inh	GLP1R inv ag	VP16 counter	GLP1R ag
CN(C)c1ccc(-c2cncnc2-n2ccnc2)cc1	nt	i	nt	i	nt
CC(C)c1ccc(C(=O)CN2C(=O)NC3(CCc4ccccc43)C2=O)cc1 (stereo not drawn)	i	nt	2.5µM	nt	i
CCOC(=O)c1c(NC(=S)NC)sc2c1CC(C)(C)SC2	i	0.398µM	i	0.891µM	i
CC(C)CC(=O)NC(=S)Nc1ccccc1F	i	10µM	?	?	i
COC(=O)C1=CN(Cc2ccc(OC)cc2)C=C(C(=O)OC)C1c1cc(OC)c(OC)c(OC)c1	i	i	?	i	5.01µM
C/C(=N\NC(=S)NC(C)C)c1ccccc1OC(F)F	?	1.78µM	?	5.62µM	i
COc1cccc(/C=C/c2nc(C#N)c(N3CCCCC3)o2)c1	i	nt	?	nt	nt
CCOC(=O)[C@H]1[C@H]2COc3ccc(Cl)cc3[C@@H]2N2C(=O)c3cc(Br)ccc3NC(=O)[C@@]12C	i	nt	3.55µM	nt	i
CCCCCCc1c(C)nc(-n2[nH]c(C)c(CCO)c2=O)[nH]c1=O	i	3.5µM	i	16µM	i
S=C1NC[C@H](CC2CCCCC2)N1CCc1cccc2ccccc12	i	0.25µM	7.9µM	0.63µM	i
CCc1ccc(S(=O)(=O)c2cn(Cc3ccccc3F)c3cc(OC)c(OC)cc3c2=O)cc1	i	nt	i	nt	nt
